Active and inactive are the calls of the source. Rule for the calls: active = hit-call score of the fitted dose curve at least 0.9, where 1 is the maximum; inactive = score below 0.9.
How the values were obtained:
[1] = read-out: Tissue plasminogen activator (tPA), PLAT (gene 5327); assay: BSK_BE3C_tPA: BioMAP Diversity Plus: BE3C Assay for Tissue plasminogen activator (tPA) Biomarker Activity (AID 2283041); conditions: primary human bronchial epithelial cells; actives raise or lower the signal;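 for outcome: tPA level quantified by ELISA one day after compound addition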
Outline: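 Primary human bronchial epithelial cells in the BE3C system, exposed to compound for 24 h. tPA was quantified by ELISA; DMSO served as baseline, with gain or loss of signal fitted. Cytotoxicity checked in parallel cultures by SRB total-protein staining.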

[2] = read-out: Interleukin-8 (IL8), CXCL8 (gene 3576); assay: BSK_CASM3C_IL8: BioMAP Diversity Plus: CASM3C Assay for Interleukin-8 (IL8) Biomarker Activity (AID 2283042); conditions: primary human coronary artery smooth muscle cells; actives raise or lower the signal;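 note: IL-8 protein level quantified by ELISA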
[3] = read-out: Human Leukocyte Antigen - DR isotype (HLADR), HLA-DRA (gene 3122); assay: BSK_CASM3C_HLADR: BioMAP Diversity Plus: CASM3C Assay for Human Leukocyte Antigen - DR isotype (HLADR) Biomarker Activity (AID 2283043); conditions: primary human coronary artery smooth muscle cells; actives raise or lower the signal;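 note: cell-surface HLA-DR protein level quantified by ELISA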
[4] = read-out: Macrophage colony-stimulating factor (MCSF), CSF1 (gene 1435); assay: BSK_CASM3C_MCSF: BioMAP Diversity Plus: CASM3C Assay for Macrophage colony-stimulating factor (MCSF) Biomarker Activity (AID 2283044); conditions: primary human coronary artery smooth muscle cells; actives raise or lower the signal;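 note: M-CSF protein amount quantified by ELISA after 24 h exposure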
[5] = read-out: Low-density lipoprotein receptor (LDLR), LDLR (gene 3949); assay: BSK_CASM3C_LDLR: BioMAP Diversity Plus: CASM3C Assay for Low-density lipoprotein receptor (LDLR) Biomarker Activity (AID 2283045); conditions: primary human coronary artery smooth muscle cells; actives raise or lower the signal;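 note: LDLR protein level on the cell surface quantified by ELISA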
[6] = read-out: Monocyte Chemoattractant Protein-1 (MCP1), CCL2 (gene 6347); assay: BSK_CASM3C_MCP1: BioMAP Diversity Plus: CASM3C Assay for Monocyte Chemoattractant Protein-1 (MCP1) Biomarker Activity (AID 2283046); conditions: primary human coronary artery smooth muscle cells; actives raise or lower the signal;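 note: MCP-1 level quantified by ELISA 24 h after dosing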
[7] = BSK_CASM3C_Proliferation: Cell Proliferation Assessment in the BioMAP Diversity Plus: CASM3C Assay (AID 2283047); conditions: primary human coronary artery smooth muscle cells;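 note: sulforhodamine B total protein stain as relative cell number at 560 nm; sub-confluent cells exposed 48 h before staining; fitted both ways against DMSO so gain or loss of cell number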
[8] = read-out: Monokine induced gamma interferon (MIG), CXCL9 (gene 4283); assay: BSK_CASM3C_MIG: BioMAP Diversity Plus: CASM3C Assay for Monokine induced gamma interferon (MIG) Biomarker Activity (AID 2283048); conditions: primary human coronary artery smooth muscle cells; actives raise or lower the signal;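 note: MIG protein level measured by ELISA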
[9] = read-out: serum amyloid A (SAA), SAA1 (gene 6288); assay: BSK_CASM3C_SAA: BioMAP Diversity Plus: CASM3C Assay for serum amyloid A (SAA) Biomarker Activity (AID 2283049); conditions: primary human coronary artery smooth muscle cells; actives raise or lower the signal;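 note: SAA protein level quantified by ELISA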
[10] = BSK_CASM3C_SRB: Viability Assessment in the BioMAP Diversity Plus: CASM3C Assay (AID 2283050); conditions: primary human coronary artery smooth muscle cells

Structure (SMILES) | AC50 [1] | outcome [2] | outcome [3] | outcome [4] | outcome [5] | outcome [6] | AC50 [7] | outcome [8] | outcome [9] | outcome [10] | outcome [1] | outcome [7] | AC50 [4] | AC50 [2] | AC50 [9] | AC50 [6] | AC50 [8] | AC50 [10]
CCc1nn(C)c(C(=O)NCc2ccc(C(C)(C)C)cc2)c1Cl | 20 µM (active) | inactive | inactive | inactive | inactive | inactive | 14.4 µM (active) | inactive | inactive | inactive | – | – | – | – | – | – | – | –
O=C(O)COc1nc(Cl)c(Cl)cc1Cl | – | inactive | inactive | inactive | inactive | inactive | – | inactive | inactive | inactive | inactive | inactive | – | – | – | – | – | –
CC1COC(Cn2cncn2)(c2ccc(Oc3ccc(Cl)cc3)cc2Cl)O1 (stereo not given) | 27.4 µM (active) | inactive | inactive | inactive | inactive | inactive | 27.8 µM (active) | inactive | inactive | inactive | – | – | – | – | – | – | – | –
N#CC(CCc1ccc(Cl)cc1)(Cn1cncn1)c1ccccc1 (stereo not given) | – | inactive | inactive | inactive | inactive | inactive | – | inactive | inactive | inactive | inactive | inactive | – | – | – | – | – | –
CCOC(=O)C(Cl)Cc1cc(-n2nc(C)n(C(F)F)c2=O)c(F)cc1Cl (stereo not given) | – | inactive | inactive | inactive | inactive | inactive | – | inactive | inactive | inactive | inactive | inactive | – | – | – | – | – | –
CCNc1nc(Cl)nc(NC(C)C)n1 | – | inactive | inactive | inactive | inactive | inactive | – | inactive | inactive | inactive | inactive | inactive | – | – | – | – | – | –
CON(C)C(=O)Nc1ccc(Cl)c(Cl)c1 | – | inactive | inactive | inactive | inactive | inactive | – | inactive | inactive | inactive | inactive | inactive | – | – | – | – | – | –
CC1=C(C(=O)Nc2ccccc2)SCCO1 | – | inactive | inactive | – | inactive | inactive | – | inactive | inactive | inactive | inactive | inactive | 0.524 µM (active) | – | – | – | – | –
O=C(Nc1ccccc1)Nc1ccnc(Cl)c1 | – | – | inactive | inactive | inactive | inactive | 28.6 µM (active) | inactive | inactive | inactive | inactive | – | – | 13 µM (active) | – | – | – | –
CCOP(=S)(OCC)SCn1c(=O)oc2cc(Cl)ccc21 | – | – | inactive | inactive | inactive | inactive | – | inactive | inactive | inactive | inactive | inactive | – | 4.25 µM (active) | – | – | – | –
CNC(=O)ON=CC(C)(C)SC | – | inactive | inactive | inactive | inactive | inactive | – | inactive | – | inactive | inactive | inactive | – | – | 1.35 µM (active) | – | – | –
CS/C(C)=N/OC(=O)N(C)SN(C)C(=O)O/N=C(\C)SC | – | – | inactive | – | inactive | – | 6.19 µM (active) | – | – | – | inactive | – | 28.9 µM (active) | 32.1 µM (active) | 20 µM (active) | 34.7 µM (active) | 35 µM (active) | 31.2 µM (active)
CCNc1nc(Cl)nc(NCC)n1 | – | inactive | inactive | inactive | inactive | inactive | – | inactive | inactive | inactive | inactive | inactive | – | – | – | – | – | –
CCCCNC(=O)n1c(NC(=O)OC)nc2ccccc21 | – | inactive | inactive | inactive | inactive | inactive | – | inactive | inactive | inactive | inactive | inactive | – | – | – | – | – | –
Cc1cc(Cl)ccc1OCC(=O)O | – | inactive | inactive | inactive | inactive | inactive | – | inactive | inactive | inactive | inactive | inactive | – | – | – | – | – | –
COC(=O)c1ccccc1C(=O)OC | – | inactive | inactive | inactive | inactive | inactive | – | inactive | inactive | inactive | inactive | inactive | – | – | – | – | – | –
C=CC1(C)OC(=O)N(c2cc(Cl)cc(Cl)c2)C1=O (stereo not given) | – | inactive | inactive | inactive | inactive | inactive | – | inactive | inactive | inactive | inactive | inactive | – | – | – | – | – | –
Cc1ccc(-c2c(Cl)nc(C#N)n2S(=O)(=O)N(C)C)cc1 | – | inactive | inactive | inactive | inactive | inactive | – | inactive | inactive | inactive | inactive | inactive | – | – | – | – | – | –
Cc1c(F)c(F)c(COC(=O)C2C(/C=C(\Cl)C(F)(F)F)C2(C)C)c(F)c1F (stereo not given) | – | inactive | inactive | inactive | inactive | inactive | – | inactive | inactive | inactive | inactive | inactive | – | – | – | – | – | –
CC(Oc1ccc(Cl)cc1Cl)C(=O)O (stereo not given) | – | inactive | inactive | inactive | inactive | inactive | – | inactive | inactive | inactive | inactive | inactive | – | – | – | – | – | –
COC(=O)C(C)Oc1ccc(Oc2ccc(Cl)cc2Cl)cc1 (stereo not given) | – | inactive | inactive | inactive | inactive | inactive | – | inactive | inactive | inactive | inactive | inactive | – | – | – | – | – | –
Oc1ccccc1-c1ccccc1 | – | inactive | inactive | inactive | inactive | inactive | – | inactive | inactive | inactive | inactive | inactive | – | – | – | – | – | –
CCOc1cc(Oc2ccc(C(F)(F)F)cc2Cl)ccc1[N+](=O)[O-] | – | inactive | inactive | inactive | inactive | inactive | 20 µM (active) | inactive | inactive | inactive | inactive | – | – | – | – | – | – | –
N#Cc1cc(Br)c(O)c(Br)c1 | – | inactive | inactive | inactive | inactive | inactive | – | inactive | inactive | inactive | inactive | inactive | – | – | – | – | – | –
COP(N)(=O)SC (stereo not given) | – | inactive | inactive | inactive | inactive | inactive | – | inactive | inactive | inactive | inactive | inactive | – | – | – | – | – | –
CC(C)C1(C)N=C(c2nc3ccccc3cc2C(=O)O)NC1=O (stereo not given) | – | inactive | inactive | inactive | inactive | inactive | – | inactive | inactive | inactive | inactive | inactive | – | – | – | – | – | –
CCOC(=O)CC(SP(=S)(OC)OC)C(=O)OCC (stereo not given) | – | inactive | inactive | inactive | inactive | inactive | – | inactive | inactive | inactive | inactive | inactive | – | – | – | – | – | –

Source: PubChem BioAssay (EPA / NIEHS)
